Several values for one entry are separate records, joined by “and”; a condition that tells them apart may be missing. Identical values can stand only once. Some structures have more than one record in an assay (separate samples or runs), and their calls can disagree. Activity calls are given as the source filed them. The calls were made as follows: active = hit-call score of the fitted dose curve at least 0.9, where 1 is the maximum; inactive = score below 0.9.
Columns and labels:
[1] = read-out: Interleukin-1 alpha (IL1a), IL1A (gene 3552); test: BSK_IMphg_IL1a: BioMAP Diversity Plus: IMphg Assay for Interleukin-1 alpha (IL1a) Biomarker Activity (AID 2284290); details: primary human endothelial cells with macrophages
Procedure, shortened: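 Human venular endothelial cells co-cultured with macrophages, IMphg system. IL-1α is measured by ELISA 24 h after dosing and fitted in the positive direction against DMSO. Cytotoxicity is assessed by SRB staining of parallel cultures.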

[2] = read-out: E-selectin (Homo sapiens) (UniProt P16581); test: BSK_IMphg_ESelectin: BioMAP Diversity Plus: IMphg Assay for Eselectin Biomarker Activity (AID 2284291); details: primary human endothelial cells with macrophages
Procedure, shortened: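 Human venular endothelial cell–macrophage co-culture, E-selectin measured by ELISA 24 h after chemical dosing. Signal fitted in the positive direction against DMSO as negative control and baseline.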

[3] = BSK_IMphg_SRB: Viability Assessment in the BioMAP Diversity Plus: IMphg Assay (AID 2284292); details: primary human endothelial cells with macrophages;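 also: measured one day after compound addition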
Procedure, shortened: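 Human venular endothelial cells with macrophages, 24 h after chemical dosing; total protein by 0.1% SRB staining after 10% TCA fixation, read at 560 nm. Positive-direction fitting versus DMSO baseline.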

[4] = read-out: Macrophage colony-stimulating factor (MCSF), CSF1 (gene 1435); test: BSK_IMphg_MCSF: BioMAP Diversity Plus: IMphg Assay for Macrophage colony-stimulating factor (MCSF) Biomarker Activity (AID 2284293); details: primary human endothelial cells with macrophages
Procedure, shortened: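 Co-culture of human venular endothelial cells and macrophages, 24 hours of chemical exposure. M-CSF quantified by ELISA, with parallel SRB total-protein staining for cytotoxicity; activity fitted relative to DMSO.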

[5] = read-out: Interleukin-10 (IL10), IL10 (gene 3586); test: BSK_IMphg_IL10: BioMAP Diversity Plus: IMphg Assay for Interleukin-10 (IL10) Biomarker Activity (AID 2284294); details: primary human endothelial cells with macrophages
Procedure, shortened: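 Human venular endothelial cells cocultured with macrophages, dosed 24 h; IL-10 measured by ELISA, activity relative to DMSO. Cytotoxicity assessed in parallel cultures by sulforhodamine B total-protein staining.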

[6] = BSK_IMphg_SRB.Mphg: Macrophage Viability Assessment in the BioMAP Diversity Plus: IMphg Assay (AID 2284295); details: primary human endothelial cells with macrophages
Procedure, shortened: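 Venular endothelial cells co-cultured with macrophages, read 24 h after dosing. Total protein measured by 0.1% SRB staining after 10% TCA fixation, absorbance at 560 nm. Fitted in positive direction against DMSO baseline.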

[7] = read-out: Thrombomodulin, THBD (gene 7056); test: BSK_LPS_Thrombomodulin: BioMAP Diversity Plus: LPS Assay for Thrombomodulin Biomarker Activity (AID 2284296); details: primary human HUVEC with PBMC
Procedure, shortened: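 Human umbilical vein endothelial cells co-cultured with PBMC and stimulated with LPS; cell-surface thrombomodulin measured by ELISA 24 hours after compound. Gain or loss versus DMSO; cytotoxicity checked by SRB staining in parallel cultures.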

CD69, CD69 (gene 969) = test: BSK_LPS_CD69: BioMAP Diversity Plus: LPS Assay for CD69 Biomarker Activity (AID 2284303); details: primary human HUVEC with PBMC
Procedure, shortened: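 Human umbilical vein endothelial cells co-cultured with PBMC under LPS stimulation, chemical exposure 24 h; cell-surface CD69 measured by ELISA and fitted in the positive direction versus DMSO.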

E-selectin (Homo sapiens), sequence (P16581 whole entry, looked up): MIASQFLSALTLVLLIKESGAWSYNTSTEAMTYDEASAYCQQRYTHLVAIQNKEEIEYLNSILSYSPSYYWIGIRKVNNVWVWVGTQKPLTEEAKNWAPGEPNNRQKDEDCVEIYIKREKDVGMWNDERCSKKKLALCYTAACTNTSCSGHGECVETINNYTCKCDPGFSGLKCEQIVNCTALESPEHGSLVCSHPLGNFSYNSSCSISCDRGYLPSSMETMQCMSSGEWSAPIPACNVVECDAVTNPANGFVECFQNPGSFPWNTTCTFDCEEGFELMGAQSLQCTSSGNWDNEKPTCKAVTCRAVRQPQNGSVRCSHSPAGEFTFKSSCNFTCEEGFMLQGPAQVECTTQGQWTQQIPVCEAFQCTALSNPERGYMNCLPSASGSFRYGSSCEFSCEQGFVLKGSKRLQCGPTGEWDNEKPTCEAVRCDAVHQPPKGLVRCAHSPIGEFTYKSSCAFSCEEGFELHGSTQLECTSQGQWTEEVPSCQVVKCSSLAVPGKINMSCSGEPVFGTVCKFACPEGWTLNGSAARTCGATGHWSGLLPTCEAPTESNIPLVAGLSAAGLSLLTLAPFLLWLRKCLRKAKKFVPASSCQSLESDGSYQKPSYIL

Structure (SMILES)	outcome [1]	outcome [2]	outcome [3]	outcome [4]	outcome [5]	AC50 [6]	outcome [6]	outcome [7]	outcome (CD69, CD69 (gene 969))	AC50 [2]	AC50 [3]	AC50 [5]	AC50 [7]	AC50 (CD69, CD69 (gene 969))	AC50 [4]	AC50 [1]
OCC(F)(F)C(F)(F)C(F)(F)C(F)(F)C(F)(F)C(F)(F)F	inactive	inactive	inactive	inactive	inactive	21.6 µM (active)	inactive	inactive	inactive	–	–	–	–	–	–	–
O=P(O)(O)OCCC(F)(F)C(F)(F)C(F)(F)C(F)(F)C(F)(F)C(F)(F)F	inactive	inactive	inactive	inactive	inactive	–	inactive	inactive	inactive	5.46 µM (active)	–	–	–	–	–	–
O=C(O)C(F)(F)C(F)(F)C(F)(F)C(F)(F)C(F)(F)C(F)(F)C(F)(F)C(F)(F)C(F)(F)C(F)F	inactive	inactive	–	inactive	–	49 µM (active) and 22.5 µM (active)	–	–	–	–	55.7 µM (active) and 50.4 µM (active)	47.3 µM (active) and 45 µM (active)	55 µM (active) and 12.4 µM (active)	37.8 µM (active) and 27.9 µM (active)	–	–
COC(=O)CCC(F)(F)C(F)(F)C(F)(F)C(F)(F)F	inactive	inactive	inactive	inactive	inactive	–	inactive	inactive	inactive	–	–	7.74 µM (active)	–	–	–	–
FC(F)(F)C(F)(F)C(F)(F)C(F)(F)CCI	inactive	inactive	inactive	inactive	inactive	–	inactive	inactive	inactive	–	–	–	–	–	–	–
O=C(O)C(F)(F)C(F)(F)C(F)F	inactive	inactive	inactive	inactive	inactive	–	inactive	inactive	inactive	–	–	–	–	–	–	–
FC(F)(F)C(F)(F)C(F)(F)C(F)(F)C(F)(F)C(F)(F)CCS	inactive	inactive	inactive	inactive	inactive	2.57 µM (active)	inactive	inactive	inactive	–	–	2.49 µM (active)	–	–	–	–
O=C(O)C(F)(F)C(F)(F)C(F)(F)F	inactive	inactive	inactive	inactive	inactive	–	inactive	inactive	inactive	–	–	–	–	–	–	–
FC(F)(F)C(F)(F)C(F)(F)CI	inactive	inactive	inactive	inactive	inactive	–	inactive	inactive	inactive	–	–	–	1.34 µM (active)	–	–	–
FC(F)(F)C(F)(F)C(F)(F)C(F)(F)C(F)(F)C(F)(F)C(F)(F)I	inactive	inactive	inactive	inactive	inactive	–	inactive	inactive	inactive	–	–	–	–	–	–	–
NC(=O)C(F)(F)C(F)(F)C(F)(F)C(F)(F)F	inactive	inactive	inactive	inactive	inactive	–	inactive	inactive	inactive	–	–	–	–	–	–	–
O=C(O)C=C(C(F)(F)F)C(F)(F)F	inactive	–	inactive	inactive	–	–	inactive	inactive	inactive	20.2 µM (active) and 18 µM (active)	–	12.8 µM (active) and 11.3 µM (active)	1.97 µM (active)	–	–	–
OCC(F)(F)C(F)(F)C(F)(F)F	inactive	inactive	inactive	inactive	inactive	–	inactive	inactive	inactive	–	–	–	–	–	–	–
FC(F)(Br)C(F)(F)C(F)(F)C(F)(F)C(F)(F)C(F)(F)Br	inactive	inactive	inactive	inactive	inactive	–	inactive	inactive	inactive	–	–	–	–	–	–	–
FC(F)(I)C(F)(F)C(F)(F)C(F)(F)I	inactive	inactive	inactive	inactive	inactive	47.8 µM (active) and 45.9 µM (active)	inactive	inactive	inactive	–	–	30 µM (active)	45.8 µM (active)	–	30 µM (active) and 19.6 µM (active)	–
C=CC(=O)OCC(F)(F)C(F)(F)C(F)(F)C(F)(F)COC(=O)C=C	inactive	–	inactive	inactive	–	21.5 µM (active) and 51.8 µM (active)	–	inactive	–	25.1 µM (active) and 31.3 µM (active)	–	24.4 µM (active) and 33.7 µM (active)	51.4 µM (active)	8.63 µM (active) and 9.41 µM (active)	–	30 µM (active)
O=C(Cl)C(F)(F)C(F)(F)C(F)(F)C(F)(F)C(F)(F)C(F)(F)C(F)(F)C(F)(F)F	inactive	inactive	–	inactive	inactive	–	inactive	inactive	inactive	40.2 µM (active)	54.8 µM (active) and 40 µM (active) and 47.8 µM (active)	51.8 µM (active) and 44.2 µM (active)	40.9 µM (active) and 21.5 µM (active)	18.1 µM (active) and 22.1 µM (active)	–	–
